In PubChem BioAssay (NCI):
This is part of a sample that, as a whole, favours compounds with a hit. Of some 83,000 tested, about 20% had one in any assay.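 Compound tested at a single concentration for 48 hours in 96-well plates; a percent growth value below 10 was scored as active.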 The source made the active and inactive calls.

Columns and labels:
Assay in all cases: NCI-60 one-dose screen, 48 h (100 = growth as untreated, 0 = no growth, -100 = all killed)
Conditions in all cases: 10 µM unless noted
HCT-15 colon = system: HCT-15 colon
HT29 colon = system: HT29 colon
SNB-75 CNS = system: SNB-75 CNS
SNB-19 CNS = system: SNB-19 CNS
U251 CNS = system: U251 CNS
PC-3 prostate = system: PC-3 prostate
SK-MEL-5 melanoma = system: SK-MEL-5 melanoma
UACC-62 melanoma = system: UACC-62 melanoma
LOX IMVI melanoma = system: LOX IMVI melanoma
SK-MEL-28 melanoma = system: SK-MEL-28 melanoma

Measured: growth

CCOC1=C(Cl)C(=O)C(OCC)=C(Cl)C1=O
inactive: HCT-15 colon 107% | HT29 colon 101% | SNB-75 CNS 93.3% | SNB-19 CNS 96.3% | U251 CNS 104% | PC-3 prostate 104% | SK-MEL-5 melanoma 105% | UACC-62 melanoma 98.1% | LOX IMVI melanoma 104% | SK-MEL-28 melanoma 109%

CC(Br)c1nc2ccccc2cc1C(N)=O (stereo not given)
inactive: HCT-15 colon 98.9% | HT29 colon 105% | SNB-75 CNS 88.3% | SNB-19 CNS 105% | U251 CNS 97.9% | PC-3 prostate 103% | SK-MEL-5 melanoma 104% | UACC-62 melanoma 93.7% | LOX IMVI melanoma 85.6% | SK-MEL-28 melanoma 107%

Cc1cc(CSc2ccc(Cl)cc2)ccc1N
inactive: HCT-15 colon 98.3% | HT29 colon 106% | SNB-75 CNS 87.3% | SNB-19 CNS 84.3% | U251 CNS 78.6% | PC-3 prostate 76.5% | SK-MEL-5 melanoma 103% | UACC-62 melanoma 90.5% | LOX IMVI melanoma 98.6% | SK-MEL-28 melanoma 111%

COc1cc(-c2nn(-c3ccc(NC(=O)Nc4ccc(Cl)c(Cl)c4)cc3)cc2-c2ccncc2)ccc1Cl
inactive: HCT-15 colon 28.9% | HT29 colon 18.1% | SNB-75 CNS 25% | SNB-19 CNS 36.9% | U251 CNS 24.3% | PC-3 prostate 16.9% | SK-MEL-5 melanoma 48% | UACC-62 melanoma 32.8% | LOX IMVI melanoma 20.1% | SK-MEL-28 melanoma 41.5%

CCc1ccc(C(=Nc2ccc(N(C)C(=O)CN3CCN(C)CC3)cc2)c2c(O)[nH]c3ccc(C(=O)OC)cc23)cc1
active: HCT-15 colon -73.2% | HT29 colon -66.3% | SNB-75 CNS -97.3% | SNB-19 CNS -84.9% | U251 CNS -75.1% | PC-3 prostate -60.9% | SK-MEL-5 melanoma -98.1% | UACC-62 melanoma -57.5% | LOX IMVI melanoma -93.9% | SK-MEL-28 melanoma -87.3%

COc1ccc(-c2cn3ccnc3c(-c3ccc4ncn(C5CCCCC5)c4c3)n2)cc1
inactive: HCT-15 colon 21.2% | SNB-19 CNS 31.6% | U251 CNS 19.1% | UACC-62 melanoma 34.8% | LOX IMVI melanoma 30.4% | SK-MEL-28 melanoma 52.3%
active: HT29 colon 7.49% | SNB-75 CNS -26.3% | PC-3 prostate 4.78% | SK-MEL-5 melanoma 7.7%

c1ccc(C(=NNc2nc3ccccc3o2)c2ccccn2)nc1
inactive: HCT-15 colon 16.8% | HT29 colon 23% | SNB-75 CNS 31.7% | SNB-19 CNS 24.5% | U251 CNS 10.6% | PC-3 prostate 29.2% | SK-MEL-28 melanoma 25.2%
active: SK-MEL-5 melanoma -58% | UACC-62 melanoma -8.29% | LOX IMVI melanoma 0.582%

CCCCN(CCCC)CC(O)CN(CC)CC (stereo not given)
inactive: HCT-15 colon 104% | HT29 colon 88% | SNB-75 CNS 87.3% | SNB-19 CNS 105% | U251 CNS 102% | PC-3 prostate 97.7% | SK-MEL-5 melanoma 96.2% | UACC-62 melanoma 105% | LOX IMVI melanoma 96.1% | SK-MEL-28 melanoma 109%

COc1cc(/C=C/C(=O)/C=C(/C=C/c2ccc(OC(C)=O)c(OC)c2)OB(F)F)ccc1OC(C)=O
inactive: HCT-15 colon 15.4% | HT29 colon 61.4% | SNB-75 CNS 53% | SNB-19 CNS 69.4% | U251 CNS 33.3% | PC-3 prostate 63% | SK-MEL-5 melanoma 69.6% | UACC-62 melanoma 49.6% | LOX IMVI melanoma 20% | SK-MEL-28 melanoma 66.8%

COc1ccc(Cn2cc3c(c2)-c2oncc2CC3)cc1OC
inactive: HCT-15 colon 16.3% | SNB-19 CNS 42% | U251 CNS 18.9% | PC-3 prostate 25.5% | UACC-62 melanoma 40.6% | LOX IMVI melanoma 37.3% | SK-MEL-28 melanoma 50.3%
active: HT29 colon 7.91% | SNB-75 CNS 0.447% | SK-MEL-5 melanoma 9.72%

C=C(C)[C@@H]1CC[C@]2(COC(=O)c3ccccc3C(=O)O)CC[C@]3(C)[C@H](CC[C@@H]4[C@@]5(C)CCCNC(C)(C)[C@@H]5CC[C@]43C)[C@@H]12
inactive: HCT-15 colon 58% | HT29 colon 26.6% | SNB-75 CNS 75% | SNB-19 CNS 71% | U251 CNS 44.8% | PC-3 prostate 20.8% | SK-MEL-5 melanoma 46.2% | UACC-62 melanoma 75.6% | LOX IMVI melanoma 48.3% | SK-MEL-28 melanoma 74.4%

CCCCCCCCc1ccc(OCCOCC[N+](C)(C)CC)cc1 (tested in a mixture with another compound)
active: SNB-75 CNS 9.08% | SK-MEL-5 melanoma -52.3% | UACC-62 melanoma 9.07%
inactive: HCT-15 colon 98.4% | HT29 colon 25.5% | SNB-19 CNS 16.4% | U251 CNS 20.8% | PC-3 prostate 42.6% | LOX IMVI melanoma 29.1% | SK-MEL-28 melanoma 16%

NC(CSC(c1ccccc1)(c1ccccc1)c1ccccc1)C(=O)NCC(=O)O (stereo not given)
inactive: HCT-15 colon 73.2% | HT29 colon 101% | SNB-75 CNS 76.1% | SNB-19 CNS 85.7% | U251 CNS 38.3% | PC-3 prostate 81.9% | SK-MEL-5 melanoma 44.3% | UACC-62 melanoma 62.5% | LOX IMVI melanoma 81.4% | SK-MEL-28 melanoma 63.3%
